Some test systems named below: SR leukemia; RPMI-8226 leukemia; OVCAR-8 ovarian; OVCAR-5 ovarian; OVCAR-4 ovarian; SK-OV-3 ovarian; IGROV1 ovarian; OVCAR-3 ovarian; HS 578T breast; NCI/ADR-RES ovarian; T-47D breast; BT-549 breast; MDA-MB-435 melanoma; SW-620 colon; MCF7 breast; HCT-116 colon; HCC-2998 colon; KM12 colon.
Holding throughout (test): NCI-60 one-dose screen, 48 h (100 = growth as untreated, 0 = no growth, -100 = all killed)
What all share (settings): 10 µM unless noted

Compounds without any hit were thinned out: in the full panel of roughly 83,000, 20% have a hit.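 Percent growth is the endpoint: 0 to 100 indicates growth inhibition (40 means 60% inhibition), 0 means no net growth, and negative values indicate cell death.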 A number with no mark means an inactive call. Active and inactive are the calls of the source. How the source made its calls: active means growth percent below 10; inactive means the rest.

Turning to `CC(C)C(=O)Nc1ncc(C(=O)NCCN(Cc2ccccc2)C(=O)c2ccc(S(=O)(=O)Nc3ccccc3)cc2)s1`, the growth in the assay with SR leukemia is 100%; in the assay with RPMI-8226 leukemia, 97.6%; in the assay on OVCAR-8 ovarian, 102%; in the assay on OVCAR-5 ovarian, 97.7%; in the assay with OVCAR-4 ovarian, 112%; in the assay on SK-OV-3 ovarian it was 110%. Further, the growth was 105% with IGROV1 ovarian; 106% in the assay on OVCAR-3 ovarian; 87.1% with HS 578T breast; 101% with NCI/ADR-RES ovarian; 91.7% in the assay with T-47D breast; 89.2% with BT-549 breast. In addition, the growth was 98.1% in the assay on MDA-MB-435 melanoma; 107% in the assay with SW-620 colon; 85.8% in the assay on MCF7 breast; 90.9% with HCT-116 colon; 106% in the assay with HCC-2998 colon; 105% in the assay with KM12 colon.

Consider `COc1ccc(/C(C)=C(\c2ccc(Cl)cc2)c2ccc(OCCCN(C)C)cc2)cc1`, for which the growth with SR leukemia is 0.701% (active); with RPMI-8226 leukemia, 25.6%; with OVCAR-8 ovarian, 85%; in the assay with OVCAR-5 ovarian it was 83.4%; in the assay on OVCAR-4 ovarian, 90.4%; in the assay on SK-OV-3 ovarian, 111%. For the same molecule, the growth in the assay on IGROV1 ovarian was 81.3%; in the assay with OVCAR-3 ovarian, 89%; in the assay on HS 578T breast it was 71.5%; in the assay with NCI/ADR-RES ovarian it was 86.5%; with T-47D breast, 58.1%; with BT-549 breast it was 82.3%. The growth in the assay on MDA-MB-435 melanoma is 39%; in the assay with SW-620 colon it was 46.3%; with MCF7 breast it was 36.9%; in the assay with HCT-116 colon, 37.4%; in the assay with HCC-2998 colon, 100%; in the assay with KM12 colon it was 56.5%.

On to `CN(C)C(=S)NN=C(c1ccccn1)c1ccccn1`, for which the growth in the assay on SR leukemia is -33.6% (active); in the assay with RPMI-8226 leukemia, 17.8%; in the assay on OVCAR-8 ovarian, 33.1%; in the assay on OVCAR-5 ovarian it was 59.1%; in the assay on OVCAR-4 ovarian, 21.5%; in the assay on SK-OV-3 ovarian, 51%. Also, the growth is 16% in the assay with IGROV1 ovarian; 51.9% in the assay on OVCAR-3 ovarian; 44.9% in the assay on HS 578T breast; 19.9% with NCI/ADR-RES ovarian; 29.6% with T-47D breast; 17% with BT-549 breast. Further, the growth in the assay on MDA-MB-435 melanoma was 41.4%; in the assay with SW-620 colon it was 17.7%; in the assay with MCF7 breast it was 17.3%; in the assay on HCT-116 colon, 20.5%; in the assay on HCC-2998 colon it was 40%; with KM12 colon, 16.7%.

In the case of `Clc1ccc(C2=Nn3c(nnc3-c3cc(Cl)cc(Cl)c3Cl)SC2)cc1`, the growth is 2.55% (active) in the assay with SR leukemia; 42.8% in the assay on RPMI-8226 leukemia; 71.8% with OVCAR-8 ovarian; 19.3% in the assay with OVCAR-5 ovarian; 74.9% in the assay with OVCAR-4 ovarian; 50.4% with SK-OV-3 ovarian. Moreover, the growth in the assay with IGROV1 ovarian was 22.7%; in the assay with OVCAR-3 ovarian, 8.59% (active); in the assay on HS 578T breast, 20.9%; in the assay on NCI/ADR-RES ovarian, 5.52% (active); with T-47D breast, 63.2%; in the assay with BT-549 breast, 31.4%. Also, the growth was -15.6% (active) in the assay with MDA-MB-435 melanoma; 19.1% in the assay with SW-620 colon; 7.6% (active) with MCF7 breast; 13.7% with HCT-116 colon; -8.03% (active) with HCC-2998 colon; 23.5% in the assay with KM12 colon.

Turning to `O=C(O)CCCN1C(=O)CSC1=S`, the growth in the assay on SR leukemia is 103%; in the assay on RPMI-8226 leukemia, 98%; in the assay on OVCAR-8 ovarian, 105%; in the assay with OVCAR-5 ovarian it was 106%; with OVCAR-4 ovarian, 102%; with SK-OV-3 ovarian, 109%. In addition, the growth with IGROV1 ovarian is 103%; with OVCAR-3 ovarian, 105%; with HS 578T breast it was 98.9%; in the assay on NCI/ADR-RES ovarian it was 103%; in the assay on T-47D breast, 97.7%; in the assay with BT-549 breast, 99.8%. Further, the growth with MDA-MB-435 melanoma is 97.7%; in the assay with SW-620 colon, 114%; with MCF7 breast it was 90.9%; in the assay on HCT-116 colon, 102%; in the assay with HCC-2998 colon, 104%; with KM12 colon, 101%.

In the case of `COc1cccc(-c2nn(-c3ccccc3)cc2-c2ccnc(-c3cccnc3)c2)c1`, the growth in the assay on SR leukemia was 74.9%; with RPMI-8226 leukemia, 67.7%; in the assay on OVCAR-8 ovarian, 105%; with OVCAR-5 ovarian, 95.9%; in the assay on OVCAR-4 ovarian it was 82.7%; in the assay with SK-OV-3 ovarian, 104%. Moreover, the growth was 94.8% in the assay with IGROV1 ovarian; 96.8% with OVCAR-3 ovarian; 120% in the assay with HS 578T breast; 90.6% in the assay with NCI/ADR-RES ovarian; 76.9% with T-47D breast; 98.5% with BT-549 breast. In addition, the growth in the assay with MDA-MB-435 melanoma was 97.7%; in the assay with SW-620 colon, 109%; in the assay with MCF7 breast, 87.1%; with HCT-116 colon, 85.7%; in the assay with HCC-2998 colon it was 96.4%; in the assay on KM12 colon it was 94.7%.

Turning to `Cc1cccc(CN(Nc2ccccc2)c2ccccc2)n1`, the growth is 93% in the assay with SR leukemia; 96.3% in the assay on RPMI-8226 leukemia; 98.5% in the assay on OVCAR-8 ovarian; 102% in the assay with OVCAR-5 ovarian; 109% in the assay on OVCAR-4 ovarian; 104% in the assay with SK-OV-3 ovarian. The growth is 127% with IGROV1 ovarian; 99.5% in the assay with OVCAR-3 ovarian; 109% in the assay with HS 578T breast; 102% in the assay with NCI/ADR-RES ovarian; 87.2% in the assay on T-47D breast; 111% in the assay on BT-549 breast. Besides, the growth with MDA-MB-435 melanoma is 103%; with SW-620 colon it was 107%; with MCF7 breast it was 93.3%; in the assay on HCT-116 colon, 95.5%; in the assay on HCC-2998 colon, 112%; with KM12 colon, 110%.

Regarding `O=C(O)c1cc2ccccc2s1`, the growth in the assay on SR leukemia is 104%; in the assay with RPMI-8226 leukemia, 105%; in the assay on OVCAR-8 ovarian it was 102%; in the assay with OVCAR-5 ovarian it was 103%; with OVCAR-4 ovarian, 113%; with SK-OV-3 ovarian, 103%. The growth with IGROV1 ovarian is 106%; with OVCAR-3 ovarian, 120%; with HS 578T breast it was 99.3%; in the assay with NCI/ADR-RES ovarian it was 108%; in the assay on T-47D breast, 91.9%; in the assay with BT-549 breast, 108%. The growth in the assay with MDA-MB-435 melanoma was 104%; in the assay with SW-620 colon, 103%; in the assay with MCF7 breast it was 111%; with HCT-116 colon, 105%; with HCC-2998 colon, 107%; in the assay with KM12 colon, 108%.

Source of the values: PubChem BioAssay (NCI).
